Most compounds without a hit are left out; they make up all but 5.2% or so of the library.
mIDH1 inhibitor – qHTS for Inhibitors of mutant isocitrate dehydrogenase 1 (IDH1): qHTS; 390,000 tested, 0.093% active; IDH1-R132H enzyme, NADPH consumption, diaphorase/resazurin fluorescence; Isocitrate dehydrogenase [NADP] cytoplasmic (Homo sapiens), O75874; Potency, µM (doses to about 76.6 µM), without a hit: at the highest dose activity change, negative = inhibition, actives largely listed as inhibitors; further: nearly all actives have a fitted effect of over 65% in size
Target sequence (O75874 whole entry R132H, stated change not applied): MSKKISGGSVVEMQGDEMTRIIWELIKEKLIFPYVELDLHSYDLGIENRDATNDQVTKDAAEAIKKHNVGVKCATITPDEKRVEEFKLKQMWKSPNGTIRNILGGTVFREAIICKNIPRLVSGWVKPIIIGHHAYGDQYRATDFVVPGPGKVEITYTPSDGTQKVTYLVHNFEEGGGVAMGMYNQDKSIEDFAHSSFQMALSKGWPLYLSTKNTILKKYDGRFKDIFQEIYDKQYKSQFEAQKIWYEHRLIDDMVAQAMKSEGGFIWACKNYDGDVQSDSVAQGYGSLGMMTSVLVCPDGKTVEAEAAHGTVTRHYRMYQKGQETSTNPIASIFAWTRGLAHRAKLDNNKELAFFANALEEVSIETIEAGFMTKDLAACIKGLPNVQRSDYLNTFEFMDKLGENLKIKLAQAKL
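IDH1-R132H (0.5 ug/mL dispensed) in pH 7.5 Tris buffer was preincubated 30 min with compound, then given a substrate mix of 0.016 mM NADPH and 2 mM alpha-KG for 80 min at room temperature; remaining NADPH was read by diaphorase/resazurin fluorescence.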
PLK1 PBD inh – qHTS for Inhibitors of PLK1-PDB (polo-like kinase 1 - polo-box domain): Primary Screen; AID 720504, 2013; Plk1 PBD binding of FITC phosphopeptide, fluorescence polarization; Potency, µM, for the others: max response, negative = inhibition, usual class: inhibitors; 360,000 tested, 2.8% active; further: series mostly up to about 57 µM; nearly all actives have a fitted effect of over 65% in size
VDR inhibitor – Inhibitors of the vitamin D receptor (VDR): qHTS; VDR-SRC2-3 peptide fluorescence polarization, 2 h; Potency, µM, for inactives: max response, negative = inhibition, hits mostly inhibitors; 400,000 tested, 0.93% active; AID 504847, 2011
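Reagent solutions, kept cold and dark, are dispensed first; compounds are then pinned in at 23 nl, plates briefly spun, and incubated 2 h at ambient temperature. Inhibition of VDR–SRC2-3 peptide binding is read by fluorescence polarization.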
TrxR1 substrate – qHTS Assay for Substrates of Mammalian Selenoprotein Thioredoxin Reductase 1 (TrxR1): qHTS | purified TrxR1 substrate turnover, NADPH consumption readout | Potency, µM (highest dose often 114 µM), for the others: top-dose activity change, negative = substrate turnover | 390,000 tested, 0.01% active | AID 588456, 2011; further: nearly all actives have a fitted effect of over 50% in size
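Rat TrxR1, dispensed at 90 nM, was prereduced with 400 uM NADPH (final) for 5 min at ~22 deg C, then incubated with compound 15 min before 400 uM selenite. A first-read NADPH fluorescence drop versus no-compound background flagged substrates.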
rTrxR1 inhibitor – qHTS Assay for Inhibitors of Mammalian Selenoprotein Thioredoxin Reductase 1 (TrxR1): qHTS. Thioredoxin reductase 1, cytoplasmic (Rattus norvegicus), O89049. recombinant rTrxR1, NADPH fluorescence consumption, selenite substrate. Potency, µM (titrated, usually from 114 µM), inactives show at the top dose activity change, negative = inhibition, most hits filed as inhibitors. 390,000 tested, 1% active. AID 588453, 2011; further: nearly all actives have a fitted effect of over 65% in size
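Rat TrxR1 (90 nM in the dispensed reagent) was pre-reduced with 400 uM NADPH for 5 min at room temperature, then incubated with compound for 15 min. After 400 uM selenite was added, NADPH fluorescence (Ex 340/Em 450 nm) was followed for 8 min.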
Sfp inh – qHTS Assay for Inhibitors of Bacillus subtilis Sfp phosphopantetheinyl transferase (PPTase); 4'-phosphopantetheinyl transferase ffp (Bacillus subtilis), Q9F4F7; Biochemical Sfp PPTase activity, qHTS; Potency, µM, inactives show largest response in the series, negative = inhibition, hits mostly inhibitors; 310,000 tested, 3.5% active; AID 1490, 2009;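 further: the enzyme is Sfp with the accession as filed and its product quenches rhodamine fluorescence; 0% = enzyme reaction without inhibitor and -100% = no enzyme wells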
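After 15 min at room temperature with compound, 15 nM Sfp received 5 uM rhodamine-CoA plus 12.5 uM BHQ-2-ybbR (50 mM Hepes pH 7.6, 10 mM MgCl2). Rate came from the fluorescence difference over 30 min, ex 525/em 598 nm.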
* = called active by the depositor; ! = not active in a repeat; [ ] = dose if it differs, or a comment. The call rests on the fitted dose curve; in most records, active means well fitted curve in the direction sought with a large enough effect; inconclusive means small, poorly fitted or top-dose-only effect, or another doubt; inactive means no such curve, though single readings can be large; an effect the other way counts as inactive or inconclusive. Unless noted, on the % scale 0 is the no-effect control and ±100 the full control effect; potency means the concentration at half of the fitted maximal effect.

Screening Cc1ccc(NC(=O)CNCc2ccc(Cl)cc2Cl)cc1S(=O)(=O)N(C)C returned mIDH1 inhibitor 1%, PLK1 PBD inh -6%, VDR inhibitor inconclusive, TrxR1 substrate 2%, rTrxR1 inhibitor -4% and Sfp inh 79µM*.
Screening O=C(CNC(=O)C1CCCCC1)OCC(=O)c1ccccc1 returned VDR inhibitor -19%, TrxR1 substrate 0% and rTrxR1 inhibitor 4%.
For N#Cc1ccc(/C=C/C(=O)c2ccccc2)cc1 the results were mIDH1 inhibitor 9%, PLK1 PBD inh -26%, VDR inhibitor 14µM*, TrxR1 substrate 8%[57.1 µM], rTrxR1 inhibitor inconclusive and Sfp inh -5%.
CN(C)C(=S)N=c1ssc(=S)n1Cc1ccccc1 was read as mIDH1 inhibitor 0%, PLK1 PBD inh inconclusive, VDR inhibitor 40µM*, TrxR1 substrate -9% and rTrxR1 inhibitor inconclusive.
O=C(NC(=S)Nc1ccc(S(=O)(=O)Nc2nccs2)cc1)c1ccc(F)cc1 was read as mIDH1 inhibitor 0%, PLK1 PBD inh -20%, VDR inhibitor -9%, TrxR1 substrate -3%, rTrxR1 inhibitor 22µM* and Sfp inh -17%.
O=c1/c(=C\c2ccc3c(c2)OCO3)sc2n1CCCN=2 was read as mIDH1 inhibitor 9%, PLK1 PBD inh -6%, VDR inhibitor -8%, TrxR1 substrate -11%, rTrxR1 inhibitor 4% and Sfp inh 7%.
`COc1ccccc1NC(=O)CCC(=O)OCC(=O)c1ccc(C)c([N+](=O)[O-])c1` gave mIDH1 inhibitor -5%, PLK1 PBD inh -5%, VDR inhibitor 1%, TrxR1 substrate 9%, rTrxR1 inhibitor 28% and Sfp inh 3%.
Screening CCc1ccc(NC(=O)Cn2c(=O)n(CCCCC(=O)NCCc3ccccc3)c(=O)c3ccccc32)cc1 returned mIDH1 inhibitor -7%, VDR inhibitor -3%, TrxR1 substrate 0% and rTrxR1 inhibitor 17%.
`Cc1ccc(-c2nnn(CC(=O)N(CCO)C(C(=O)NC3CCCCC3)c3ccncc3)n2)o1` (stereo not drawn) gave mIDH1 inhibitor 0%, PLK1 PBD inh 34µM*, VDR inhibitor -17%, TrxR1 substrate 5%, rTrxR1 inhibitor 22% and Sfp inh 2%.
For CCCN1C(=O)c2ccc(C(=O)NCc3ccco3)cc2C1=O the results were mIDH1 inhibitor 2%, PLK1 PBD inh -12%, VDR inhibitor -22%, TrxR1 substrate 15%, rTrxR1 inhibitor inconclusive and Sfp inh 45µM*.
Screening S=c1[nH]c2cc3ccccc3cc2[nH]1 returned mIDH1 inhibitor 13%, PLK1 PBD inh 30µM*, VDR inhibitor -8%, TrxR1 substrate 3%[57.1 µM], rTrxR1 inhibitor 4%[57.1 µM] and Sfp inh 56µM*!.
Cc1ncc(CCl)c2c1OC(C)(C)OC2 was read as mIDH1 inhibitor 4%, PLK1 PBD inh -3%, VDR inhibitor 5%, TrxR1 substrate 4%[57.1 µM], rTrxR1 inhibitor inconclusive and Sfp inh 45µM*.
`O=C(O)c1ccncc1` gave VDR inhibitor 4% and Sfp inh 14%.
For c1cncc(-c2nn3c(Cn4cnc5ccccc54)nnc3s2)c1 the results were mIDH1 inhibitor 6%, PLK1 PBD inh 4.7µM*, VDR inhibitor -99%, TrxR1 substrate 13%[57.1 µM], rTrxR1 inhibitor -12% and Sfp inh -83%.
Screening Cc1ccc(C2=NN(C(=O)c3ccccc3F)C(c3ccccc3F)C2)cc1 (stereo not drawn) returned mIDH1 inhibitor 2%, PLK1 PBD inh inconclusive, VDR inhibitor -25%, TrxR1 substrate -14%, rTrxR1 inhibitor 13%[57.1 µM] and Sfp inh 50µM*.
Screening O=C(NCc1ccccc1F)C12CC3CC(CC(C3)C1)C2 returned mIDH1 inhibitor -10%, PLK1 PBD inh -16%, VDR inhibitor -13%, TrxR1 substrate 13%[57.1 µM] and rTrxR1 inhibitor 23%[11.4 µM].
Screening COc1ccc(CC(=O)NNc2ncnc3c2cnn3Cc2ccccc2)cc1OC returned mIDH1 inhibitor 10%, PLK1 PBD inh 27µM*, VDR inhibitor -21%, TrxR1 substrate 4%[57.1 µM], rTrxR1 inhibitor 1%[57.1 µM] and Sfp inh inconclusive.
[O-]/C(=C(\C(=S)NCc1ccccc1)[n+]1ccccc1)c1ccc(Cl)cc1 was read as mIDH1 inhibitor -3%, PLK1 PBD inh inconclusive, VDR inhibitor 2%, TrxR1 substrate 2%[57.1 µM], rTrxR1 inhibitor 17%[57.1 µM] and Sfp inh -55%.
CCc1ccccc1N(C)S(=O)(=O)c1ccc2[nH]cc(C(=O)NCCOC)c(=O)c2c1 was read as mIDH1 inhibitor 17%, VDR inhibitor 17%, TrxR1 substrate -4%[57.1 µM] and rTrxR1 inhibitor 3%[57.1 µM].
`COC(=O)c1ccc(CSc2nc(C(F)(F)F)c3c(c2C#N)CCC3)o1` gave mIDH1 inhibitor 22%, PLK1 PBD inh -4%, VDR inhibitor 9%, TrxR1 substrate -2%, rTrxR1 inhibitor -14% and Sfp inh 56µM*.
For Cc1[nH][nH]c(=O)c1C(c1ccc(-c2ccccc2C(=O)O)o1)c1c(C)[nH][nH]c1=O the results were mIDH1 inhibitor -3%, PLK1 PBD inh inconclusive, VDR inhibitor -9%, TrxR1 substrate -16%, rTrxR1 inhibitor -24% and Sfp inh inconclusive.
For CC(=O)c1cccc(NC(=O)CCc2nc3cccnc3n2Cc2cccs2)c1 the results were mIDH1 inhibitor -9%, VDR inhibitor inconclusive, TrxR1 substrate -4% and rTrxR1 inhibitor inconclusive.
Screening CCOc1cccc(C(=O)NC(=S)Nc2cccc(NC(=O)c3ccccc3Cl)c2)c1 returned mIDH1 inhibitor 2%, PLK1 PBD inh 1%, VDR inhibitor -1%, TrxR1 substrate 13%[57.1 µM], rTrxR1 inhibitor -34% and Sfp inh 14%.
For O=C(CCN1CCOCC1)c1ccc2c(c1)OCCO2 the results were mIDH1 inhibitor 5%, PLK1 PBD inh inconclusive, VDR inhibitor 56µM*, TrxR1 substrate 7%, rTrxR1 inhibitor 4µM* and Sfp inh -15%.
CCCCCC(=O)NNC(=S)NC(C)=O was read as mIDH1 inhibitor 11%, PLK1 PBD inh -26%, VDR inhibitor 7%, TrxR1 substrate -8%[57.1 µM], rTrxR1 inhibitor 17%[57.1 µM] and Sfp inh 79µM*.

High-throughput results: PubChem, National Center for Advancing Translational Sciences (NCATS)
